Bioassay records as filed in PubChem BioAssay.
HPGD block: HPGD (human) dehydrogenase inhibition. P15428. purified HPGD, NADH fluorescence kinetic, PGE2 substrate. Potency, µM, for the others: at the top dose activity change, negative = inhibition, usual class: inhibitors. actives 4.3% (n = 150,000); active = well fitted inhibition curve with a large enough effect, not every such curve was filed as active; inconclusive = small, poorly fitted or top-dose-only effect, or another doubt; inactive = no such curve, though single readings can be large or run the other way; note: potency is the fitted concentration of half-maximal effect
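NADH formation kinetics: reaction with 30 uM PGE2 and 1 mM NAD+ (final), 20 nM enzyme, Tris-HCl pH 8 with Tween 20, after 15 min compound preincubation at room temperature. Fluorescence change, last versus first of five reads.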
aGal spleen mod: inhibits or activates alpha-galactosidase in human spleen homogenate; human spleen homogenate, 4MU-alpha-Gal fluorescence, 40 min; P06280; actives 0.008% (n = 240,000); Potency, µM (highest dose often 80 µM), without a hit: at the highest dose activity change, negative = inhibition, most hits filed as inhibitors;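 note: potency is the fitted concentration of half-maximal effect; 0% = enzyme with vehicle and -100% = no enzyme basal signal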
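Fluorogenic readout (Ex 365/Em 440 nm) of 4-methylumbelliferone released from 1 mM 4-MU-alpha-galactoside by spleen homogenate, 40 min at 37C, pH 5.0. Data normalized to no-enzyme and enzyme controls; Hill-equation AC50 from compound titrations.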
12-hLO inh: 12-hLO (ALOX12) enzyme inhibition; Potency, µM (series often up to 57.1 µM), inactives show at the highest dose activity change, negative = inhibition, most hits filed as inhibitors; AID 1452; actives 0.12% (n = 150,000); purified 12-hLO, xylenol orange hydroperoxide absorbance; P18054; note: potency is the fitted concentration of half-maximal effect; nearly all actives have a fitted effect of over 55% in size
Target sequence (P18054 whole entry, looked up): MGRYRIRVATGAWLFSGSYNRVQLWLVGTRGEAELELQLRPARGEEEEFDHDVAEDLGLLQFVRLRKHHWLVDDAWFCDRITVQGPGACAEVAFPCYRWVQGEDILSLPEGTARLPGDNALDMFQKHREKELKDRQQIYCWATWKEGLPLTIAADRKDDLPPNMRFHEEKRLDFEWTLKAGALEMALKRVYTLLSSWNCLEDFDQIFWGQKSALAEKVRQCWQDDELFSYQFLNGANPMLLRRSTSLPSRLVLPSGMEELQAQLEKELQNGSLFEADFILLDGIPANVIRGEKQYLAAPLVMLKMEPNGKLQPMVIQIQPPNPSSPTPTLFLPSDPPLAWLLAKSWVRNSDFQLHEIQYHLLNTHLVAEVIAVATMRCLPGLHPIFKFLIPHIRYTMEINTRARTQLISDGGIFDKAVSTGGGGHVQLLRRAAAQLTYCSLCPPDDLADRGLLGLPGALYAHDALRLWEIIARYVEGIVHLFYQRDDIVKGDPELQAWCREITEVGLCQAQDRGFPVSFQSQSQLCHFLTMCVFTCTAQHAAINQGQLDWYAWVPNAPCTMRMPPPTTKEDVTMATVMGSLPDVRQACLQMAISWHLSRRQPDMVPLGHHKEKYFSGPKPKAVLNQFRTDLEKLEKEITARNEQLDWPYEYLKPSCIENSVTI
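Lipoxygenase turnover measured by absorbance at 573 and 405 nm after Fe-XO development. Human 12hLO 150 nM, arachidonate 40 uM, pH 7.0 Hepes buffer with detergent; 15 min compound preincubation, 30 min reaction.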
PNC inhibitor: inhibitors of perinucleolar compartment assembly. PC3M PTB-GFP, PNC prevalence imaging, 16 h; hits give low values. activity change (PNC), negative = inhibition, % at 10 µM. actives 3.1% (n = 140,000);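 active = readout at or below -70, meaning at least 70% loss of cells showing the perinucleolar compartment, a nuclear body marking cancer cells; inconclusive = readout between -30 and a set limit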;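 note: plate controls were DMSO wells for no effect and camptothecin positive control wells for full effect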
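PC3M cells stably expressing PTB-GFP, 750–1000 cells/well, treated 16 h at 37 °C with compound (23 nl of library stock), in duplicate. After paraformaldehyde fixation and Hoechst stain, imaged at 20x; PNC prevalence scored by image analysis.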
ALDH1A1 inh: blocks purified human ALDH1A1 activity; Purified ALDH1A1, NADH fluorescence, propionaldehyde substrate; Potency, µM (top dose mostly 75.3 µM), for the others: top-dose activity, negative = inhibition, most hits filed as inhibitors; actives 7.3% (n = 220,000); active = well fitted inhibition curve with a large enough effect, not every such curve was filed as active; inconclusive = small, poorly fitted or top-dose-only effect, or another doubt; inactive = no such curve, though single readings can be large or run the other way;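 note: potency is the fitted concentration of half-maximal effect; plate controls were no enzyme wells and a reference inhibitor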
GLA inh pH 4.5: alpha-galactosidase A (human) inhibition, pH 4.5. P06280. purified enzyme, 4-MU-alpha-Gal fluorescence, pH 4.5. activity change, negative = inhibition, % at 105 µM. 230,000 tested, under 10 active;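 note: 0% = full activity with enzyme and -100% = basal without enzyme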
Starred values were filed as active, the others as inactive; ? = inconclusive; / = not tested or not shown; [ ] = remark or other dose. Rows were chosen to be rich in hits. Some 10% of all compounds tested hit in one or more screens of this group. Unless noted, calls come from the whole dose curve; as a rule, active = well fitted curve in the direction sought with a large enough effect; inconclusive = small, poorly fitted or top-dose-only effect, or another doubt; inactive = no such curve, though single readings can be large; an effect the other way counts as inactive or inconclusive. Unless noted, % is set by controls: 0 for no effect and ±100 for the full control effect.

SMILES	HPGD block	aGal spleen mod	12-hLO inh	PNC inhibitor	ALDH1A1 inh	GLA inh pH 4.5
Clc1cccc(N/N=C/c2ccc(N3CCOCC3)cc2)c1	?	1%	?	19	?	5
O=C(c1cccc2ccccc12)C1CCCN(C(=O)CCCn2cncn2)C1 (stereo not drawn)	/	-1%	/	/	10µM*	6
Cc1cc(C)c(S(=O)(=O)Nc2ccc3c(c2)CCC3)c(C)c1	-21%	7%	-13%	-89*	-4%	5
CC(O)[C@@H]1NC(=O)[C@H](CCCN)NC(=O)[C@@H](Cc2c[nH]c3ccccc23)NC(=O)[C@H](Cc2ccc(O)cc2)NC(=O)[C@@H](NC(=O)[C@H](N)Cc2ccccc2)CSSC(C)(C)C(C(=O)N[C@H](C(N)=O)[C@@H](C)O)NC1=O (stereo partly drawn)	/	-5%	/	/	/	/
C=CCn1c2ccccc2c2nnc(SCN3C(=O)c4ccccc4C3=O)nc21	-29%	3%	-2%	46	28µM*	2
COc1ccc(NC(=O)C(OC(=O)c2ccc([N+](=O)[O-])o2)c2ccccc2)cc1Cl (stereo not drawn)	-20%	-2%	-8%	14	2.5µM*	9
Cc1ccccc1OCC(=O)NCC(=O)N/N=C/c1ccc(Br)o1	0%	-8%	-4%	-114*	4%	3
O=C(N/N=C/c1ccc2c(c1)OCO2)C1COc2ccccc2O1 (stereo not drawn)	-18%	5%	-5%	?	?	-4
COc1ccccc1OCC(=O)Sc1ccc(C)cc1	32µM*	2%	-28%	-19	-4%	4
O=C(NCc1cccc(F)c1)c1noc2c1CCCC2	20µM*	-1%	7%	?	?	2
COc1ccc(N2CCN(C(=O)c3oc4ccccc4c3C)CC2)cc1	/	-3%	/	/	-17%	-4
O=C(OCc1ccccn1)c1ccc(COc2ccc3ccccc3c2)o1	/	-2%	/	/	/	5
Cc1ccc(C(=O)NC(=S)NCC2CCCO2)cc1[N+](=O)[O-] (stereo not drawn)	/	1%	/	/	14µM*	0
CC(O)CNCCCOc1ccc(Cl)cc1C(C)(C)C (stereo not drawn)	/	-14%	/	/	?	-4
O=C(c1ccco1)N1CCN(C(c2ccccn2)c2nnnn2C2CCCC2)CC1 (stereo not drawn)	-6%	11%	-1%	39	13µM*	5
C=C1CC2C(=O)N(Cc3cc(OC)ccc3OC)C(C(=O)OCC)C1N2C (stereo not drawn)	/	-7%	/	/	/	/
CCOC(=O)c1sc(NC(=O)c2cccc(S(=O)(=O)N3CCN(C)CC3)c2)cc1C	25µM*	-2%	-13%	-12	?	-12
CN1CCN(c2ncc3nc(-c4cccc(C#N)c4)c(=O)n(CCC#N)c3n2)CC1	/	5%	/	/	?	/
OC1OC[C@H](O)[C@@H](O)[C@@H]1O (stereo partly drawn)	/	-4%	/	/	/	/
CCc1ccc(NC2=NCC(=O)N2Cc2ccc3c(c2)OCO3)cc1	-18%	1%	-8%	12	3%	2
O=[N+]([O-])c1ccccc1N=Nc1c(O)[nH]c2ccc(S(=O)(=O)O)cc12	4µM*	/	0%[11.4 µM]	/	-8%[13.5 µM]	/
N#C/C(N)=C(/C#N)N=Cc1cccc(Cl)c1	/	7%	/	/	/	-9
C=CCOc1ccc(CC(=O)O)cc1Cl	-10%	8%	-5%[0.00818 µM]	/	15%	-13
COc1ccc2nc(SCC(=O)Nc3ccc(S(=O)(=O)Nc4nccc(C)n4)cc3)[nH]c2c1	28µM*	-3%	-4%	28	?	6
COc1ccc(-c2cc(=O)c3c(OC)c(OC)c(OC)c(OC)c3o2)cc1	-15%	3%	-7%	/	1.4µM*	0
SMILES	HPGD block	aGal spleen mod	12-hLO inh	PNC inhibitor	ALDH1A1 inh	GLA inh pH 4.5
C[C@@H]1O[C@H](O[C@@H]2[C@H](C)O[C@H](O[C@@H]3[C@H](C)O[C@H](O[C@H]4CC[C@]5(C)[C@@H](CC[C@@H]6[C@H]5C[C@@H](O)[C@]5(C)[C@@H](C7=CC(=O)OC7)CC[C@]65O)C4)C[C@@H]3O)C[C@@H]2O)C[C@H](O)[C@@H]1O	-4%	5%[29.1 µM]	-1%[25.6 µM]	/	13%[20.9 µM]	3
Cc1ccc(NC(=S)Nc2cc(C(=O)O)ccc2N2CC3CC(C2)c2cccc(=O)n2C3)cc1C (stereo not drawn)	/	2%	/	/	28µM*	0
Cc1cccc(NC(=O)CCCCCN2C(=O)c3ccccc3C2=O)n1	25µM*	12%	19%	37	?	5
O=C(O)C1C(c2ccccc2)C(C(=O)Oc2ccccc2)C1c1ccccc1 (stereo not drawn)	-5%	-4%	-1%	?	16µM*	4
COc1ccc(OC)c(C2=Nn3c(nnc3-c3cc(OC)ccc3OC)SC2)c1	/	9%	/	/	/	/
CC(NC(=O)c1ccc(Br)s1)c1ccncc1 (stereo not drawn)	/	2%	/	/	?	4
COc1ccc(C(=O)Nc2nnc(-c3ccco3)s2)cc1	?	-12%	-3%	26	-17%	-5
O=C(CCNS(=O)(=O)c1cccc2nonc12)NCc1cccs1	-17%	5%	-6%	52	20µM*	0
CN1CCN(CCCNN)CC1	3%	/	0%[11.4 µM]	/	14%[13.5 µM]	/
Cc1c(C(=O)N2CCCCCC2)oc2ccccc12	16µM*	-4%	0%	26	-10%	-3
COc1ccc(CNC(=O)c2ccc(CNc3c(NC4CCCCC4)c(=O)c3=O)cc2)cc1	-12%	3%	-4%	20	2%	-4
O=C(NCc1ccccc1)C1(C(F)(F)F)C/C(=C\CCO)CCCO1 (stereo not drawn)	/	1%	/	/	/	/
CN(c1ccccc1)c1nc(N)c([N+](=O)[O-])c(N2CCOCC2)n1	/	0%	/	/	?	-6
CC(C)c1ccc(C(=O)NC(=S)NCc2cccnc2)cc1	-13%	-4%	-14%	?	28µM*	3
S=C(NCc1cccs1)Nc1ccccc1	13µM*	-3%	-8%	40	?	0
COc1cc(/C=C2\SC(=S)N(NS(=O)(=O)c3ccc(C)cc3)C2=O)ccc1O	/	-1%	/	/	25µM*	-5
Cc1ccc(N=Cc2cccc(O)c2O)c(C)c1	3.2µM*	11%	?	?	?	-17
C=CCN=C1SCC(=O)N1S(=O)(=O)c1ccc(C)cc1	-11%	-5%	-5%	60	?	2
CCN(C(=O)CSc1nnc2c3ccccc3n(CC)c2n1)C1CCS(=O)(=O)C1 (stereo not drawn)	-25%	0%	-2%	1	16%	6
O=C(O)CN1CCCCCC1=O	/	-7%	/	/	4%	-3
CCOc1cc(CNc2ccc(O)cc2)cc(Br)c1OCc1ccccc1F	-5%	-4%	-6%	?	28µM*	-5
COc1cccc(-c2cc(C(F)(F)F)nc(NCc3ccco3)n2)c1	-29%	-13%	-9%	-100*	-1%	-14
CC(=NCC(=O)O)c1ccccc1	0%	/	-11%[11.4 µM]	/	5%[13.5 µM]	/
